In the library only some 4.4% were active in any assay of this set; here they are far more common.
tim23-1 inh: inhibits growth of tim23-1 mutant yeast. inhibition, % at 20 µM. AID 463212. S. cerevisiae tim23-1 growth, BacTiter-Glo luminescence, 24 h. 1.3% of 330,000 active;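 active = growth inhibition of the mutant yeast at or above 50%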;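 also: temperature-sensitive mutant grown at 25 °C; plate controls were DMSO-treated mutant yeast for no effect and medium wells lacking yeast for full effect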
PfHsp90 yeast 2: reduces growth (ATP signal) of yeast expressing P. falciparum Hsp90. S. cerevisiae expressing PfHsp90, BacTiter-Glo ATP, 48 h; yeast lacking PDR1 and PDR3 efflux regulators. inhibition, % at 9.4 µM. 0.32% of 310,000 active. AID 504621;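 active = every replicate shows inhibition above about 80%, whatever the replicate mean, limit read from the data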;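 also: 0% = DMSO neutral controls and 100% = 20 µM radicicol positive controls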
SKKanGAS inh: SKKanGAS growth inhibition | 1.3% of 300,000 active | S. pyogenes SKKanGAS, kanamycin growth, BacTiter-Glo, 6 h | inhibition, % at 7.5 µM | AID 1662;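 active = mean replicate score, as percent of positive control median, at least 50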;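 also: strain carries kanamycin resistance gene driven by streptokinase promoter and grows in 40 µg/ml kanamycin; loss of luminescence reflects streptokinase promoter inhibition or plain growth inhibition; 0% = median of DMSO wells and 100% = positive control at its reference dose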
TIM10 inh: inhibits growth of TIM10 yeast strain; AID 463195; S. cerevisiae TIM10 strain growth, BacTiter-Glo luminescence, 24 h; inhibition, % at 10 µM; 1.4% of 330,000 active;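 active = inhibition of 40% or more at the single tested concentration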;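 also: wild-type TIM10 isogenic control strain grown at permissive 25 °C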
tim10-1 inh: tim10-1 yeast growth inhibition; inhibition, % at 20 µM; S. cerevisiae tim10-1 ts strain growth, BacTiter-Glo, 24 h; 2.2% of 330,000 active;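 active = inhibition of at least 40%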;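 also: mutant grown at 25 °C; 0% = DMSO wells with yeast and 100% = wells holding no yeast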
tim10 confirm: TIM10 yeast growth inhibition, confirmed; AID 463215; S. cerevisiae tim10 strain growth, BacTiter-Glo luminescence, 24 h; 63% of 4,600 active; shares compounds with TIM10 inh; inhibition, % at 10 µM;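 active = inhibition of yeast growth at or above a set limit in either of two replicates at 10 µM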;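 also: this counterscreen used the strain with wild-type TIM10; 0% = yeast with DMSO and 100% = medium wells lacking yeast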
Starred values were filed as active, the others as inactive; x = not tested or not shown.

SMILES	tim23-1 inh	PfHsp90 yeast 2	SKKanGAS inh	TIM10 inh	tim10-1 inh	tim10 confirm
O=C1C(CSCc2ccccc2)NC(=S)N1c1ccccc1 (stereo unspecified)	35.8	x	-1.5	23.7	24.5	x
Nc1nc(CN2CCN(Cc3ccccc3)CC2)nc(N2CCCc3ccccc32)n1	-13.1	x	6.0	11.7	21.0	x
O=C1N(Cc2ccccc2)CC2(Br)COCOC12O (stereo unspecified)	x	-27.7	x	x	x	x
CCCCn1cnc2c(oc3nc4c(cc32)CCCC4)c1=O	23.2	18.1	-1.2	17.7	-20.5	x
Cc1ccc(/C=N/n2cnc3sc4c(c3c2=O)CCCC4)o1	17.0	-2.4	-5.4	6.9	12.9	x
CCOC(=O)c1cnc2c(Cl)c(Cl)ccc2c1NCCN1CCOCC1	27.9	15.6	-2.9	16.4	26.8	x
COc1ccccc1NC(=S)N(Cc1ccc(C)cc1)Cc1cccnc1	29.5	13.7	12.3	46.6*	38.1	14.9
S=C1NC2(CCCCC2)NN1c1ccccc1	-31.4	-4.6	-7.7	-31.9	2.4	x
Cc1nnc(-c2cccc(Br)c2)c2cn(-c3ccccc3)nc12	27.5	-43.4	8.9	45.7*	31.6	46.3*
CCN(C[C@H]1N[C@@](C)(C(=O)OC)[C@H]2C(=O)N(Cc3ccccc3)C(=O)[C@@H]12)S(=O)(=O)c1ccc(C(C)(C)C)cc1	18.0	9.5	x	90.0*	21.3	11.2
CC(Oc1ccc(S(=O)(=O)N2CCCC2)cc1[N+](=O)[O-])C(=O)NC1(C#N)CCCCC1 (stereo unspecified)	-2.5	-5.8	x	7.4	-5.4	x
O=S(=O)(Nc1cccc2ncccc12)c1cccs1	39.7	-101.0	87.2*	43.4*	30.8	47.9*
CC(C)(C)C1CCc2[nH]c3ccccc3c(=O)c2C1 (stereo unspecified)	45.7	28.2	-0.2	44.3*	29.3	33.2*
COC(=O)c1cccc(NC(=O)NC23CC4CC(CC(C4)C2)C3)c1	45.8	-24.5	15.8	48.3*	36.9	38.4*
Cc1c(Cl)cccc1NC(=S)NCCC(c1ccccc1)c1ccccc1	3.9	-5.5	79.2*	49.7*	36.8	20.4
O=C(Nc1ccc2c(c1)nc1n2CCOC1)c1ccco1	30.9	-8.3	-3.3	46.5*	14.4	15.2
CCN1C(=NCCc2cccs2)N[C@@H](c2cccs2)C(C(=O)OC)=C1C	13.6	-8.8	2.1	7.2	15.8	x
COC(=O)c1cc(NC(=O)c2cccc(F)c2)cc(C(=O)OC)c1	33.5	10.5	-8.5	47.9*	1.7	31.1*
CCSc1nnc(NC(=O)CN2C(=O)NC3(CCCC3)C2=O)s1	-10.1	11.8	x	5.1	6.0	x
CCc1ccc2[nH]c(=O)c(C(c3nnnn3Cc3ccco3)N3CCC(C)CC3)cc2c1 (stereo unspecified)	25.5	-14.1	-0.4	40.7*	31.2	20.4
CC1(C)Cc2c(C#N)c(N3CCN(C(=O)c4ccco4)CC3)nc(Cc3ccccc3)c2CO1	18.3	-7.2	32.8	42.3*	27.7	4.5
Cc1ccccc1OCCn1cnc2cc([N+](=O)[O-])ccc2c1=O	27.7	-68.9	7.0	42.2*	34.8	1.1
CCCCCCC(=O)NNC(=O)c1c(O)c2ccccc2n(CCC)c1=O	4.2	x	92.3*	45.6*	3.4	-12.1
COc1ccc2cc3cc(C(=O)NCCCN4CCC(C)CC4)oc3nc2c1	31.5	-21.9	-4.5	77.1*	17.9	68.2*
O=C1NN(c2ccccc2)C(=O)/C1=C/c1ccc(-c2ccc(C(=O)O)cc2)o1	-0.1	-6.4	10.6	-12.0	-12.8	x
SMILES	tim23-1 inh	PfHsp90 yeast 2	SKKanGAS inh	TIM10 inh	tim10-1 inh	tim10 confirm
CCOC(=O)Nc1cccc(OCC(=O)Nc2ccccc2OC)c1	45.5	-15.0	-5.7	41.7*	33.8	15.2
CSc1cccc(NC(=O)CCCn2c(=O)c3cccn3c3cccnc32)c1	31.5	2.0	-1.7	8.9	22.1	x
CNC(=S)N/N=C/c1c(C)nn(-c2ccc(F)cc2)c1Cl	1.8	x	-6.1	42.7*	18.2	-5.5
Cc1nn(-c2ccc(F)cc2)c(Cl)c1/C=N/NC(=O)c1ccc(O)cc1	-6.7	-12.9	11.1	-8.4	-10.1	x
O=C(c1ccc([N+](=O)[O-])s1)N1CCN(c2ccc(C(F)(F)F)cn2)CC1	32.3	10.0	4.3	42.3*	9.6	26.9
COc1cccc(-c2sc3ccc(OC)cc3c2C#CCCO)c1	22.1	-22.2	x	7.5	16.1	x
O=C(Nc1ccc2c(c1)nc1n2CCSC1)c1ccco1	46.6	x	-3.8	60.0*	31.5	52.9*
OC(CNCc1ccccn1)c1ccccc1 (stereo unspecified)	1.6	6.1	0.0	10.7	8.1	x

High-throughput results from PubChem.
